Results filed as inconclusive are left out. Unmarked numbers belong to inactive results. Calls of active or inactive are those of the source. The call rests on the fitted dose curve; in most records, active means well fitted inhibition curve with a large enough effect; inconclusive means small, poorly fitted or top-dose-only effect; inactive means flat fitted curve, though single readings scatter.
tested on: NIH3T3; assay: Cytotoxic Profiling of Annotated Libraries Using Quantitative High-Throughput Screening (AID 1296008); settings: Five cell lines viability, CellTiter-Glo ATP luminescence, 48-72 h; max response: hits give low values; further: nearly all actives have a fitted effect of over 60% in size
Procedure, shortened: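 Compounds were pin-transferred onto cells and incubated 48 or 72 hr at 37 degree Celsius, 95% humidity. CellTiter-Glo was added, plates sat 10 min at room temperature, then ATP-coupled luminescence was imaged as the viability read-out.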
On the % scale 0 is the no-effect control and ±100 the full control effect; potency means the concentration at half of the fitted maximal effect.

Row | Compound | Potency | max response | outcome
1 | CN1CCC(NC(=O)c2cc(-c3c(O)cc(O)cc3Oc3ccc([N+](=O)[O-])cc3)on2)CC1 | 5.8 µM (active) |  | 
2 | COc1ccc(C[C@H]2COC(=O)[C@@H]2Cc2ccc(O[C@@H]3O[C@H](CO)[C@@H](O)[C@H](O)[C@H]3O)c(OC)c2)cc1OC |  | -30.4% | 
3 | CCNC(=O)Nc1ccc(-c2nc3c(c(N4CCOCC4C)n2)CCN(C2COC2)C3)cc1 (stereo not drawn) | 2.31 µM (active) |  | 
4 | CC(/C=C/C(=O)NO)=C\[C@@H](C)C(=O)c1ccc(N(C)C)cc1 | 1.3 µM (active) |  | 
5 | CCc1cc(C(N)=O)ccc1-n1nc(C(C)C)c2c(-n3cnc(-c4cnn(C)c4)c3)ccnc21 | 1.3 µM (active) |  | 
6 | Cc1ccccc1C(C(=O)NC1CCCCC1)N(C(=O)Cn1cnc2ccccc21)c1cccc(F)c1 (stereo not drawn) | 18.4 µM (active) |  | 
7 | Cc1cc(-c2nc(-c3ccc(OC(F)(F)F)cc3)no2)nn1Cc1ccnc(N2CCN(C3CC3)CC2)c1 |  | -14.2% | 
8 | COc1cc(O)cc(OC2OC(CO)C(O)C(O)C2O)c1 (stereo not drawn) |  |  | inactive
9 | C1=C/COCc2cc(ccc2OCCN2CCCC2)Nc2nccc(n2)-c2cccc(c2)COC/1 | 4.11 µM (active) |  | 
10 | FC(F)(F)c1ccc(/C=C/c2nc(COc3ccc(CCCCn4ccnn4)cc3)co2)cc1 |  | -18.7% | 
11 | COC(=O)N1CCC(n2ncc3c(N4CCOCC4)nc(-c4ccc(NC(=O)NC5CC5)cc4)nc32)CC1 | 0.651 µM (active) |  | 
12 | C#CCCCn1cc(-c2cccc3c2N[C@H](C)CC(=O)N3)cn1 |  | -3.84% | 
13 | Nc1nc(O)c(C2=C3C(=Nc4ccccc43)C(=O)NCC2)[nH]1 |  | 2.47% | 
14 | O=c1cc(NCCCN[C@@H]2CCOc3c(Br)cc(Br)cc32)[nH]c2ccsc12 |  | 2.02% | 
15 | CN[C@@H]1[C@H](O[C@H]2[C@H](O[C@@H]3[C@@H](O)[C@H](O)[C@@H](N=C(N)N)[C@H](O)[C@H]3N=C(N)N)O[C@@H](C)[C@]2(O)CO)O[C@@H](CO)[C@H](O)[C@H]1O |  | 3.49% | 
16 | CCOC(=O)c1cnc2ccc(-c3cncc(NS(=O)(=O)c4ccccc4)c3)cn12 | 1.16 µM (active) |  | 
17 | CC[C@@H](C)Nc1cc(C(=O)NC2CC3CCC(C2)N3c2ccc(C(=O)C3CC3)cn2)c(C)cc1C(N)=O (stereo partly drawn) | 0.206 µM (active) |  | 

Row | Compound | Potency | max response | outcome
18 | CCNC(=O)c1noc(-c2cc(Cl)c(O)cc2O)c1-c1ccc(OC)cc1 | 0.92 µM (active) |  | 
19 | Cc1nc2ccc(CN(C)c3ccc(C(=O)NC(CCC(=O)O)C(=O)O)s3)cc2c(=O)[nH]1 (stereo not drawn) | 0.0651 µM (active) |  | 
20 | COC(=O)Nc1cc(Nc2cc(NC3CC3)c3ncc(C#N)n3n2)c(Cl)c(N2CCN(C)CC2)c1 | 14.8 µM (active) |  | 
21 | CCOC(=O)[C@@]1(CCCCCCOc2ccc(Cl)cc2)CO1 |  | -15.5% | 
22 | O=C(Cc1cccc(OC(F)(F)F)c1)Nc1ccc(CCCCc2nnc(NC(=O)Cc3ccccn3)s2)nn1 | 26.3 µM (active) |  | 
23 | O=C(Nc1ccc(Cl)cc1)C1CCCN(C(=O)c2cccc(-c3ccco3)c2)C1 (stereo not drawn) |  | -26.4% | 
24 | C=C(C)Cn1c(SCC(=O)c2cccs2)nc2sc3c(c2c1=O)CCCC3 | 1.84 µM (active) |  | 
25 | COc1cc(N2CCC(N3CCN(C)CC3)CC2)ccc1Nc1ncc(Cl)c(Nc2ccccc2P(C)(C)=O)n1 | 1.64 µM (active) |  | 
26 | Cc1sc2c(c1C)C(c1ccc(Cl)cc1)=N[C@H](CC(=O)NCCCCNC(=O)COc1cccc3c1C(=O)N([C@H]1CCC(=O)NC1=O)C3=O)c1nnc(C)n1-2 |  | -0.715% | 
27 | COc1c(C)cnc(Cn2cc(C#CCC(C)(C)O)c3c(Cl)nc(N)nc32)c1C | 0.206 µM (active) |  | 
28 | COc1ccc(N(C(=O)Nc2c(C)cccc2C)c2cc(Nc3ccc(N4CCN(C)CC4)cc3)ncn2)c(OC)c1 | 2.06 µM (active) |  | 
29 | C/C1=C/CCC2=CC(OC2=O)C(C)(C)/C=C/C1=O (stereo not drawn) | 4.11 µM (active) |  | 
30 | CCCC1(CCC)CCC2(CCN(CCCN(CC)CC)C2)CC1 | 3.66 µM (active) |  | 
31 | CCc1c[nH]c2ncnc(N3CC[C@](N)(CNC(=O)c4ccc(F)cc4F)C3)c12 |  | 4.64% | 
32 | C=CC(=O)Nc1cccc(Nc2nc(Nc3ccc(NC4CN(CCF)C4)cc3OC)ncc2C(F)(F)F)c1 | 13 µM (active) |  | 
33 | C=C(C)C(=O)OC1CC2(C)OC(=CC2=O)C(=C)CC2OC(=O)C(=C)C12 (stereo not drawn) | 2.86 µM (active) |  | 

Reference: PubChem BioAssay (NCATS)
